This assay deals with furin, P09958. Nature of the assay: furin cleavage Z-score vs untreated control; higher = more cleavage, active = 3.5 or more, inactive = 1 or less, 8 variable residues between constant flanks. The procedure, abridged: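 Magnetic beads held 8-mer peptides by the N-terminus, each fused to a cDNA oligonucleotide, and purified furin was added for 7.5, 15 or 30 min. Released DNA was sequenced after PCR adapter tagging. The cleavage Z-score is the log count relative to furin-free reactions, lowess-adjusted and divided by median absolute deviation.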

This is one part of the list. How many sequences the whole screen found active is unknown.
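Further: purified furin at 1:10 enzyme:substrate in 50 mM HEPES pH 7.5.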

Chain of furin, P09958 (P09958 whole entry, the tested form may be a part): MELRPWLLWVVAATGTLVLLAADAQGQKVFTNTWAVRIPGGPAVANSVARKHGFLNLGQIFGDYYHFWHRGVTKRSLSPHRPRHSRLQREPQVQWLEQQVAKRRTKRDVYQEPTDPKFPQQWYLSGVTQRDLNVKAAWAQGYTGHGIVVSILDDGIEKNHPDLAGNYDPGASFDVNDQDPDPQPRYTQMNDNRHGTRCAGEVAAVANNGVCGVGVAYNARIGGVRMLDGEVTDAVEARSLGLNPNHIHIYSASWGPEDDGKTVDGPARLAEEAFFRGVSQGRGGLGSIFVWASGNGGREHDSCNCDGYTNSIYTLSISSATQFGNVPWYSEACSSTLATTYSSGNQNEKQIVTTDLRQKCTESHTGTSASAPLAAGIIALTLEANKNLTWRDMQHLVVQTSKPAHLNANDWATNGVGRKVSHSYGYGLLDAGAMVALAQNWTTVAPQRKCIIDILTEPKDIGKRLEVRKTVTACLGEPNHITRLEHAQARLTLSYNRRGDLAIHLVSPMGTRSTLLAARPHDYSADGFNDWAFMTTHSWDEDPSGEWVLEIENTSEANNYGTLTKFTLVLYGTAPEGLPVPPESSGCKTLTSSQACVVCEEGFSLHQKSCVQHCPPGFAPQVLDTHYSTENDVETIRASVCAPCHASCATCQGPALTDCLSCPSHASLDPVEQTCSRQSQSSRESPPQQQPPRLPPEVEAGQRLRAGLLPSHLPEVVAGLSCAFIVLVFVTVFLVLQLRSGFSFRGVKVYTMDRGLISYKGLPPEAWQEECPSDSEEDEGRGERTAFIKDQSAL

Consider CAQAETAGARAGNASASA [HC828], for which the “furin cleavage Z-score” value runs as follows: (7.5 min) -0.329 (inactive); (15 min) 0.716 (inactive); (30 min) -1.08 (inactive).

As for CADTAACGDIAGNASASA [HC655], the “furin cleavage Z-score” value runs as follows: (7.5 min) 0.349 (inactive); (15 min) -0.867 (inactive); (30 min) 1.

Take CAQGWGPISYAGNASASA [HC394]: the “furin cleavage Z-score” value is, setting by setting: (7.5 min) 1.47; (15 min) 0.693 (inactive); (30 min) 0.999 (inactive).

CASEPAPSGCAGNASASA [HC1345]: the “furin cleavage Z-score” value was -2.17 (inactive) (7.5 min), 0.166 (inactive) (15 min) and -1.95 (inactive) (30 min).

In the case of CATTPCPGSWAGNASASA [HC80], the “furin cleavage Z-score” value was 0.174 (inactive) (7.5 min), -1.3 (inactive) (15 min) and -1.39 (inactive) (30 min).

Take CAEFTTPCSGAGNASASA [HC1967]: the “furin cleavage Z-score” value was -0.433 (inactive) (7.5 min), -0.681 (inactive) (15 min) and -0.377 (inactive) (30 min).

In the case of CATTPCSGSHAGNASASA [HC1935], the “furin cleavage Z-score” value is -1.54 (inactive) (7.5 min), -0.464 (inactive) (15 min) and -0.211 (inactive) (30 min).

With CAAFSLHSYSAGNASASA [HC1606], the “furin cleavage Z-score” value (7.5 min) was 0.00727 (inactive), the “furin cleavage Z-score” value (15 min) was -0.749 (inactive) and the “furin cleavage Z-score” value (30 min) is -0.113 (inactive).

On to CAQTPCSGSWAGNASASA [HC1842], for which the “furin cleavage Z-score” value (7.5 min) is -1.2 (inactive), the “furin cleavage Z-score” value (15 min) is -0.187 (inactive) and the “furin cleavage Z-score” value (30 min) was -0.763 (inactive).

CARVSRLAGRAGNASASA [FS-3126]: the “furin cleavage Z-score” value runs as follows: (7.5 min) -0.719 (inactive); (15 min) -0.0593 (inactive); (30 min) -1.13 (inactive).

For CARVSRSVRKAGNASASA [FS-293], the “furin cleavage Z-score” value was 2.18 (7.5 min), 4.8 (active) (15 min) and 5.93 (active) (30 min).

CAAAFRFKRKAGNASASA [FS-1109]: the “furin cleavage Z-score” value runs as follows: (7.5 min) 9.75 (active); (15 min) 11.5 (active); (30 min) 9.51 (active).

Turning to CARVLRSDGKAGNASASA [FS-2102], the “furin cleavage Z-score” value is 1.54 (7.5 min), -0.134 (inactive) (15 min) and 1.59 (30 min).

For the sequence CARFGRFWKKAGNASASA [FS-2921], the “furin cleavage Z-score” value reads like this: (7.5 min) -0.769 (inactive); (15 min) 0.759 (inactive); (30 min) -0.706 (inactive).

For CACQQRFKRKAGNASASA [FS-1516], the “furin cleavage Z-score” value runs as follows: (7.5 min) 9.6 (active); (15 min) 8.5 (active); (30 min) 7.56 (active).

Regarding CADVFVLNNTAGNASASA [HC428], the “furin cleavage Z-score” value was 0.596 (inactive) (7.5 min), 0.292 (inactive) (15 min) and 1.32 (30 min).

In the case of CAEFVTSTWVAGNASASA [HC2167], the “furin cleavage Z-score” value (7.5 min) is 0.46 (inactive), the “furin cleavage Z-score” value (15 min) was -0.556 (inactive) and the “furin cleavage Z-score” value (30 min) stood at 1.32.

Consider CASTRCSAHLAGNASASA [HC2513], for which the “furin cleavage Z-score” value is, setting by setting: (7.5 min) -0.269 (inactive); (15 min) 0.477 (inactive); (30 min) 0.507 (inactive).

On to CAADVVDGAGAGNASASA [CS8], for which the “furin cleavage Z-score” value runs as follows: (7.5 min) 0.136 (inactive); (15 min) 0.768 (inactive); (30 min) -0.146 (inactive).

Consider CAWPHRSRKAAGNASASA [FS-574], for which the “furin cleavage Z-score” value is 0.887 (inactive) (7.5 min), 1.32 (15 min) and -0.0044 (inactive) (30 min).

On to CAGWIRSRKAAGNASASA [FS-1529], for which the “furin cleavage Z-score” value by setting is: (7.5 min) -0.333 (inactive); (15 min) 0.0867 (inactive); (30 min) 1.14.

Take CATVSRFRKAAGNASASA [FS-731]: the “furin cleavage Z-score” value is, setting by setting: (7.5 min) 4.07 (active); (15 min) 6.77 (active); (30 min) 7.8 (active).

Turning to CAGPQRQKKAAGNASASA [FS-1201], the “furin cleavage Z-score” value reads like this: (7.5 min) -1.12 (inactive); (15 min) -0.885 (inactive); (30 min) 1.12.

For CAGPSRFRKAAGNASASA [FS-162], the “furin cleavage Z-score” value is 5.12 (active) (7.5 min), 5.93 (active) (15 min) and 5.05 (active) (30 min).

On to CATVSSEANAAGNASASA [HC1364], for which the “furin cleavage Z-score” value (7.5 min) was -0.827 (inactive), the “furin cleavage Z-score” value (15 min) was -1.5 (inactive) and the “furin cleavage Z-score” value (30 min) is -0.39 (inactive).

For CAEVVLSTWVAGNASASA [HC124], the “furin cleavage Z-score” value is -1.79 (inactive) (7.5 min), 0.00773 (inactive) (15 min) and -0.313 (inactive) (30 min).

In the case of CATPLPAPNYAGNASASA [HC1196], the “furin cleavage Z-score” value reads like this: (7.5 min) -2.54 (inactive); (15 min) -0.301 (inactive); (30 min) -1.86 (inactive).

Source of the values: the supplement of paper PMC3545927.
